Values quoted from earlier work as cited in PubChem BioAssay AID977611.
Structures can show the parent of a compound that is named as a salt. Out of some 3,900 compounds screened, about 3,900 (100%) were called active. Cut-off not given; nearly all actives show Kd up to about 4200 µM. So high a share suggests a set chosen from earlier hits. The list shows a part of the results. Numbered stars: 1 amine (or outer) side, 2 acyl side, 3 side chain; on linkers, the order of the positions; unused ones are H or OH. Starred links: 1 amine or outer side, 2 acyl side, 3 side chain; linkers in the order of their positions; H or OH if unused. Where a SMILES comes first, the peptide text is derived from it. Non-standard residues stand in square brackets, D forms with d. Square brackets hold non-standard residues; d marks the D form. Residues, ends and D or L forms follow the SMILES beside them. Peptide text beside a SMILES is read from it. [ ]: non-standard residue; d: D form. * marks the point of attachment. X1 = O=C([C@H](Cc1ccc(O[P+](O)(O)O)cc1)N[*:1])[*:2]; Lys(Me3) = C[N+](C)(C)CCCC[C@H](N)C(=O)O; Orn(CH(NH2)2) = NC(N)NCCC[C@H](N)C(=O)O; Tfa = O=C(C(F)(F)F)*

Assay: PubChem AID 977611
Conditions: PDB protein-ligand complexes, literature Kd

Q: With `N#C/C(=C\c1ccncc1)C(=O)NCc1ccccc1` as the compound, how does the Kd (protein: RIO-type serine/threonine-protein kinase Rio1, PDB entry 4jin) read?
A: 2.28 µM (active)

Q: Which Kd (protein: Os05g0196500 protein, PDB entry 4igq) does the source give for `C[C@@H](O)[C@H](N)C(=O)N[C@@H](CCCC[N+](C)(C)C)C(=O)N[C@@H](CCC(N)=O)C(=O)O` (H-Thr-[Lys(Me3)]-Gln-OH) here?
A: 30.1 µM (active)

Q: Which Kd (protein: Polycomb protein EED, PDB entry 3k26) does the source give for `C[N+](C)(C)CCCC[C@H](N)C(=O)N[C@@H](CCC(N)=O)C(=O)O` (H-[Lys(Me3)]-Gln-OH) here?
A: 400 µM (active)

Q: For `CSCC[C@H](NC(=O)[C@H](CC(C)C)NC(=O)CNC(=O)[C@@H](NC(=O)[C@H](CC(N)=O)NC(=O)[C@H](CCC(=O)O)NC(=O)[C@H](Cc1ccc(O[P+](O)(O)O)cc1)NC(=O)[C@@H](N)C(C)C)C(C)C)C(=O)O` (H-V[X1]ENVGLM-OH), which Kd (protein: Grb2 SH2 domain, pY-Clamp Ptpn11_pY580, PDB entry 4jmg) is on record?
A: 0.0015 µM (active)

Q: For H-IGTDKELSDLLDFSAMFS-OH, which Kd (protein: eTAFH domain of AML1-ETO, PDB entry 2knh) is on record?
A: 7 µM (active)

Q: For `CC[C@H](C)[C@H](NC(=O)[C@H](CC(=O)O)NC(=O)[C@H](Cc1ccccc1)NC(=O)[C@H](CC(C)C)NC(=O)[C@H](CC(=O)O)NC(=O)CNC(=O)[C@@H](NC(=O)[C@@H](NC(=O)[C@H](CCCCN)NC(=O)[C@H](CC(C)C)NC(=O)[C@H](CCCNC(N)N)NC(=O)[C@H](CCCNC(N)N)NC(=O)[C@H](CO)NC(=O)[C@H](CC(C)C)NC(=O)[C@H](CC(N)=O)NC(=O)[C@H](CCC(=O)O)NC(=O)[C@H](CCSC)NC(=O)[C@@H](N)[C@@H](C)O)C(C)C)[C@@H](C)O)C(=O)N[C@@H](CCSC)C(=O)O` (H-TMENLS[Orn(CH(NH2)2)][Orn(CH(NH2)2)]LKVTGDLFDIM-OH), which Kd (protein: M11, the BCL-2 Homolog of Murine Gamma-herpesvirus 68, PDB entry 3bl2) is on record?
A: 1.58 µM (active)

Q: Which Kd (protein: Calmodulin, PDB entry 2mg5) does the source give for H-TFKEVANAVKISASLM-OH here?
A: 0.7 µM (active)

Q: Which Kd (protein: 3-dehydroquinate dehydratase (K170M mutation), PDB entry 4iuo) does the source give for `O=C(O)C1(O)C[C@@H](O)C(O)[C@H](O)C1` (stereo partly specified) here?
A: 230 µM (active)

Q: And the Kd (protein: 3-dehydroquinate dehydratase, PDB entry 4gui)?
A: 230 µM (active)

Q: For `OC[C@H]1O[C@@H](Oc2ccc3c(c2)Oc2cc(O)ccc2N3)[C@H](O)[C@@H](O)[C@H]1O`, which Kd (protein: PA-I galactophilic lectin, PDB entry 4lk7) is on record?
A: 9.1 µM (active)

Q: Which Kd (protein: PLASMINOGEN ACTIVATOR INHIBITOR 1, PDB entry 4aqh) does the source give for `CC(C)(C)OC(=O)N1CC(NC2NC(=O)c3cccnc3N2)C1` (stereo unspecified) here?
A: 0.29 µM (active)

Q: For `Cc1nn(C)c2sc(C(=O)O)cc12`, which Kd (protein: Pantothenate synthetase (T2A, E77G mutation), PDB entry 4fzj) is on record?
A: 700 µM (active)

Q: Which Kd (protein: CBL E3 ubiquitin protein ligase, PDB entry 1yvh) does the source give for `CC(C)[C@H](NC(=O)[C@H](C)NC(=O)[C@@H](N)CCCNC(N)N)C(=O)N[C@@H](CCC(=O)O)C(=O)N[C@@H](CC(N)=O)C(=O)N[C@@H](CCC(N)=O)C(=O)N[C@@H](Cc1ccc(O[P+](O)(O)O)cc1)C(=O)N[C@@H](CO)C(=O)N[C@@H](Cc1ccccc1)C(=O)O` (H-[Orn(CH(NH2)2)]AVENQ[X1]SF-OH) here?
A: 0.043 µM (active)

Q: Which Kd (protein: Suppressor of cytokine signaling 3(SOCS3), PDB entry 2hmh) does the source give for `CC(C)[C@H](NC(=O)[C@@H](NC(=O)[C@@H](NC(=O)[C@H](CO)NC(=O)[C@H](Cc1ccc(O[P+](O)(O)O)cc1)NC(=O)[C@H](CCC(=O)O)NC(=O)[C@@H](NC(=O)[C@@H](NC(=O)[C@@H](N)CO)[C@@H](C)O)C(C)C)[C@@H](C)O)C(C)C)C(=O)N[C@@H](Cc1cnc[nH]1)C(=O)N[C@@H](CO)C(=O)O` (H-STVE[X1]STVVHS-OH) here?
A: 0.07 µM (active)

Q: With `CC(C)[C@H](NC(=O)[C@H](CO)NC(=O)[C@H](CCC(=O)O)NC(=O)[C@@H](N)CC(N)=O)C(=O)N[C@@H](CC(=O)O)C(=O)N[C@@H](Cc1ccc(O[P+](O)(O)O)cc1)C(=O)N[C@@H](CCCNC(N)N)C(=O)N[C@@H](C)C(=O)O` (H-NESVD[X1][Orn(CH(NH2)2)]A-OH) as the compound, how does the Kd (protein: E3 ubiquitin-protein ligase CBL, PDB entry 3bux) read?
A: 2.36 µM (active)

Q: With H-AASFIDAKKMP-OH as the compound, how does the Kd (protein: coatomer alpha subunit, PDB entry 4j8g) read?
A: 64.5 µM (active)

Q: For `CC(C)C[C@H](NC(=O)[C@H](CC(C)C)NC(=O)[C@H](CCCCN)NC(=O)[C@H](CCCNC(N)N)NC(=O)[C@H](C)NC(=O)[C@@H]1CCCN1C(=O)[C@H](CC(=O)O)NC(=O)[C@H](Cc1ccc(O)cc1)NC(=O)[C@H](C)N)C(=O)O` (H-AYDPA[Orn(CH(NH2)2)]KLL-OH), which Kd (protein: ALIX Bro1-V domains (KK268, 269YY mutant), PDB entry 2xs8) is on record?
A: 24.5 µM (active)

Q: Which Kd (protein: T cell receptor (TCR), PDB entry 1r5w) does the source give for H-ADLIAYFKAATKF-OH here?
A: 2.9 µM (active)

Q: For H-AAIFYLAG-OH, which Kd (protein: HIV-1 protease, PDB entry 2nxd) is on record?
A: 2.2 µM (active)

Q: With H-TIYNTTLKY-NH2 as the compound, how does the Kd (protein: anti-human cytomegalovirus antibody 8f9, PDB entry 3eyf) read?
A: 0.094 µM (active)

Q: Which Kd (protein: T cell receptor (TCR), PDB entry 1r5v) does the source give for H-ADLIAYPKAATKF-OH here?
A: 33 µM (active)

Q: Which Kd (protein: Golgi-associated PDZ and coiled-coil motif-containing protein CAL PDZ (CALP) domain, PDB entry 4nmt) does the source give for `CC[C@H](C)[C@H](NC(=O)[C@H](CCCCNC(=O)C(F)(F)F)NC(=O)[C@H](CO)NC(=O)[C@@H](NC(=O)[C@@H]1CCCN1C(=O)[C@H](Cc1c[nH]c2ccccc12)NC(=O)[C@@H](N)CCCN=C(N)N)[C@@H](C)O)C(=O)O` (H-RWPTSK(Tfa)I-OH) here?
A: 14.1 µM (active)

Q: With `CC[C@H](C)[C@H](NC(=O)[C@H](Cc1c[nH]c2ccccc12)NC(=O)[C@H](CCC(=O)O)NC(=O)[C@H](CC(N)=O)NC(=O)[C@@H](N)CO)C(=O)N[C@@H](CCC(N)=O)C(=O)N1CCC[C@H]1C(=O)N[C@@H](CCCNC(N)N)C(=O)N[C@@H](CC(C)C)C(=O)N1CCC[C@H]1C(=O)N[C@H](C=O)CCC(N)=O` (H-SNEWIQP[Orn(CH(NH2)2)]LPQ-aldehyde) as the compound, how does the Kd (protein: Ephrin type-B receptor 2, PDB entry 2qbx) read?
A: 6 µM (active)

Q: Which Kd (protein: Golgi-associated PDZ and coiled-coil motif-containing protein CAL PDZ (CALP) domain, PDB entry 4nmr) does the source give for `CC[C@H](C)[C@H](NC(=O)[C@@H](NC(=O)[C@H](CO)NC(=O)[C@@H](NC(=O)[C@@H]1CCCN1C(=O)[C@H](CCCCNC(C)=O)NC(=O)[C@H](CCCN=C(N)N)NC(=O)[C@H](CO)NC(=O)[C@H](CC(N)=O)NC(=O)[C@H](C)N)[C@@H](C)O)[C@@H](C)CC)C(=O)O` here?
A: 298 µM (active)

Q: For `CC[C@H](C)[C@H](NC(=O)[C@@H](NC(=O)[C@H](CO)NC(=O)[C@@H](NC(=O)[C@H](CCCCNC(C)=O)NC(=O)[C@H](Cc1c[nH]c2ccccc12)NC(=O)[C@H](CCCN=C(N)N)NC(=O)[C@H](CO)NC(=O)[C@H](CC(N)=O)NC(=O)[C@H](C)N)[C@@H](C)O)[C@@H](C)CC)C(=O)O`, which Kd (protein: Golgi-associated PDZ and coiled-coil motif-containing protein CAL PDZ (CALP) domain, PDB entry 4nmq) is on record?
A: 32.3 µM (active)

Q: With `CC[C@H](C)[C@H](NC(=O)[C@@H](NC(=O)[C@H](CO)NC(=O)[C@@H](NC(=O)[C@@H]1CCCN1C(=O)[C@H](Cc1c[nH]c2ccccc12)NC(=O)[C@H](CCCNC(N)N)NC(=O)[C@H](CO)NC(=O)[C@H](CC(N)=O)NC(=O)[C@H](C)N)[C@@H](C)O)[C@@H](C)CC)C(=O)O` as the compound, how does the Kd (protein: Golgi-associated PDZ and coiled-coil motif-containing protein, PDB entry 4e34) read?
A: 0.97 µM (active)

Q: With H-RWPTSK(Ac)I-OH as the compound, how does the Kd (protein: Golgi-associated PDZ and coiled-coil motif-containing protein CAL PDZ (CALP) domain, PDB entry 4nmo) read?
A: 14.9 µM (active)

Q: For `C[C@@H](O)[C@@H](C=O)[C@H]1CC(S)=C(C(=O)O)N1`, which Kd (protein: Probable L,D-transpeptidase LdtA, PDB entry 4jmx) is on record?
A: 0.0621 µM (active)

Q: For `CC1=C(/C=C/C(C)=C/C=C/C(C)=C/CO)C(C)(C)CCC1`, which Kd (protein: bovine beta-lactoglobulin, PDB entry 1gx8) is on record?
A: 0.43 µM (active)

Q: With `C/C=C(C)/C=C/C=C(C)/C=C/C1=C(C)CCCC1(C)C` as the compound, how does the Kd (protein: Cellular retinoic acid-binding protein 2 (R111K, R132L, Y134F, T54V, R59W mutation), PDB entry 4i9s) read?
A: 0.162 µM (active)

Q: What about the Kd (protein: Cellular retinoic acid-binding protein 2 (R111K, R132L, Y134F, T54V, R59W, A32W mutation), PDB entry 4i9r) of the same compound?
A: 0.112 µM (active)
